Inconclusive results are not listed. Calls of active or inactive are those of the source. Unless noted, calls come from the whole dose curve.
Legend:
[1] = Nuclear factor erythroid 2-related factor 2/antioxidant responsive element (Nrf2/ARE) small molecule agonists: qHTS cell viability counter screen in human keratinocytes (AID 1919968; active = well fitted curve in the direction sought with a large enough effect in the repeat runs; an effect the other way counts as inactive or inconclusive; note: nearly all actives have a fitted effect of over 55% in size)
How it was run: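 In human HaCaT keratinocytes stably expressing an ARE-driven luciferase, compound exposure lasted 23 h at 37 C under 5% CO2. Viable cells are quantified with a protease-based fluorogenic reagent (CellTiter-Fluor) read 1 h after addition.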

[2] = Nuclear factor erythroid 2-related factor 2/antioxidant responsive element (Nrf2/ARE) small molecule agonists: luciferase reporter gene qHTS assay in human keratinocytes (AID 1919969); note: nearly all actives have a fitted effect of over 35% in size
[3] = molecular target: Gonadotropin-releasing hormone receptor (Homo sapiens) (UniProt P30968); assay: Human gonadotropin-releasing hormone receptor (GnRHR) small molecule agonists, calcium flux assay in GnRHR-HEK293 cells (AID 1920063); note: nearly all actives have a fitted effect of over 35% in size
Gonadotropin-releasing hormone receptor (Homo sapiens), sequence (P30968 whole entry, looked up): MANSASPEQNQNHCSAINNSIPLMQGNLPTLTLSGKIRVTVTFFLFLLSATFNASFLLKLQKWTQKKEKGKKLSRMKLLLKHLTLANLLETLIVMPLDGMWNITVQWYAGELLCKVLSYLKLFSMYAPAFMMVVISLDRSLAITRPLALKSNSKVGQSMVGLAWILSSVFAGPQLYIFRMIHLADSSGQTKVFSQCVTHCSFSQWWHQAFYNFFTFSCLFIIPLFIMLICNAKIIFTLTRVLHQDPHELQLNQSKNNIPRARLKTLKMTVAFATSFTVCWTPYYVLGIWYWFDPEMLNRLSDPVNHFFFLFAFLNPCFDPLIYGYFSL
How it was run: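 Intracellular calcium rise is the read-out: engineered human GnRHR HEK293 cells, dye-loaded, are exposed to DMSO-dissolved compounds and fluorescence at Ex/Em 480/540 is tracked for 3 min.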

[4] = molecular target: KiSS-1 receptor (Homo sapiens) (UniProt Q969F8); assay: Human kisspeptin (KISS1R) small molecule agonists, calcium flux assay in KISS1R-HEK293 cells (AID 1920064; active = well fitted curve in the direction sought with a large enough effect in the repeat runs; an effect the other way counts as inactive or inconclusive)
KiSS-1 receptor (Homo sapiens), sequence (Q969F8 whole entry, looked up): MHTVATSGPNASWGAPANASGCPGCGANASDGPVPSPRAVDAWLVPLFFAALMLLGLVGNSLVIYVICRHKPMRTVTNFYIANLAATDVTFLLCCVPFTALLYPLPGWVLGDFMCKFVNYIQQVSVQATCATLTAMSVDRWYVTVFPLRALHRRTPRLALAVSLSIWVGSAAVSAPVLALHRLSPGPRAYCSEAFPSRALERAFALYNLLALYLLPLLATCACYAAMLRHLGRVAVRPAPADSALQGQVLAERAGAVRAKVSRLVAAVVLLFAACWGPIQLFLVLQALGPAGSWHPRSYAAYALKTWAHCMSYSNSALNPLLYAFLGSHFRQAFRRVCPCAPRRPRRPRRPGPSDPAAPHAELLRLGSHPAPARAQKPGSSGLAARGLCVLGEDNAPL
How it was run: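 Concentration-response testing used 15 concentrations in triplicate on human KISS1R-expressing HEK293 cells. Calcium-dependent fluorescence (Ex/Em 480/540) was followed kinetically for 3 min after compound transfer.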

[5] = G protein-coupled receptor (GPCR) small molecule agonists, calcium flux assay: HEK293 wild type cell line counter screen (AID 1920065)
How it was run: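 Fluorescence intensity signals activation. After overnight (18 h) culture and a 1 h calcium dye load at 37 C, compounds are added by pin tool and the plate read at 480/540 nm for 3 min in 1 s steps.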

[6] = p53 small molecule agonists, cell-based qHTS assay with human liver microsomes (AID 1963577);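 note: p53 response element beta-lactamase reporter cells with liver microsomes plus NADPH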
How it was run: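 Reporter activation was measured by LiveBLAzer fluorescence intensity in p53RE-bla cells, which had been exposed to compounds for 16 h at 37 C alongside 0.5 mg/mL human liver microsomes and 0.5 mg/mL NADPH (final concentrations).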

[7] = p53 small molecule agonists, cell-based qHTS assay with rat liver microsomes (AID 1963578)
How it was run: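 Compound in DMSO added to p53RE-bla cells 5 h post-plating; rat microsomes/NADPH 0.5 mg/mL final; 16 h, 37 C; LiveBLAzer 2 h RT.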

[8] = p53 small molecule agonists, cell-based qHTS assay with human liver microsomes: qHTS cell viability counter screen (AID 1963579); note: nearly all actives have a fitted effect of over 45% in size
How it was run: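 HLM-supplemented (0.5 mg/mL final) and NADPH-supplemented (0.5 mg/mL final) p53RE-bla cultures, 4,000 cells per well, were dosed with compounds in DMSO for 16 h at 37 C; luminescent ATP detection (CellTiter-Glo, 30 min, room temperature) quantified surviving cells.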

[9] = p53 small molecule agonists, cell-based qHTS assay: qHTS cell viability counter screen (AID 1963581); note: nearly all actives have a fitted effect of over 45% in size
How it was run: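 Luminescence from CellTiter-Glo, reflecting ATP content, serves as the cytotoxicity measure; it is taken after the 2 h reporter substrate step in HCT-116 p53RE-bla cells dosed for 16 h at 37 C.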

[10] = p53 small molecule agonists, cell-based qHTS assay (AID 1963582; active = well fitted activation curve with a large enough effect in the signal ratio in the repeat runs, not every such curve was filed as active; the % refers to the signal ratio)
How it was run: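 After plating, p53RE-bla cells sat 5 h in the incubator; compounds or DMSO vehicle were pinned in; a 16 h incubation at 37 C followed; FRET substrate was added and, 2 h later at RT, fluorescence was measured.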

[11] = molecular target: 5-hydroxytryptamine receptor 2A (Homo sapiens) (UniProt P28223); assay: 5-hydroxytryptamine receptor 2A (HTR2A) small molecule antagonists, cell-based qHTS assay (AID 1963586); note: nearly all actives have a fitted effect of over 45% in size
5-hydroxytryptamine receptor 2A (Homo sapiens), sequence (P28223 whole entry, looked up): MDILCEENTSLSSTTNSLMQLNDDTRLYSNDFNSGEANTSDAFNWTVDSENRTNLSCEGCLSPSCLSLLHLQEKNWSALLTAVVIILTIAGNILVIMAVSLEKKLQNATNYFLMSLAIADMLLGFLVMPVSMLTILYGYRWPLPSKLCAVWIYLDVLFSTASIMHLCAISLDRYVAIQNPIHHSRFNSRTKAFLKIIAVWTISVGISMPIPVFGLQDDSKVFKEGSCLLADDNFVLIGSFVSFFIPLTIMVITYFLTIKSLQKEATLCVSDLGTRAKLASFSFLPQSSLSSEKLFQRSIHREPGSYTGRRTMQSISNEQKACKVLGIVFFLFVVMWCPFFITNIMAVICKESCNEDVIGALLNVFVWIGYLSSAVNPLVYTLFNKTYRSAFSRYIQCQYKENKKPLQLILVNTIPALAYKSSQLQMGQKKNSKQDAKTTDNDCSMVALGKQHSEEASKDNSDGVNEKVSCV
How it was run: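 CHO cells stably expressing human HTR2A were plated for 18 h at 37 C, then loaded with calcium dye for 1 h. Compounds were preincubated 5 min at room temperature before DOI (4 nM solution) was added. Kinetic fluorescence was read for 3 min.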

[12] = molecular target: 5-hydroxytryptamine receptor 2A (Homo sapiens) (UniProt P28223); assay: 5-hydroxytryptamine receptor 2A (HTR2A) small molecule agonists, cell-based qHTS assay (AID 1963587); note: nearly all actives have a fitted effect of over 30% in size
How it was run: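 CHO cells stably expressing human HTR2A, plated 18 h, loaded with calcium dye 1 h at 37 C. Agonist mode: compounds added and intracellular calcium fluorescence recorded kinetically for 2 min at 1 sec intervals.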

[13] = molecular target: Muscarinic acetylcholine receptor M1 (Homo sapiens) (UniProt P11229); assay: Cholinergic receptor muscarinic 1 (CHRM1) small molecule antagonists, cell-based qHTS assay (AID 1963588); note: nearly all actives have a fitted effect of over 40% in size
Muscarinic acetylcholine receptor M1 (Homo sapiens), sequence (P11229 whole entry, looked up): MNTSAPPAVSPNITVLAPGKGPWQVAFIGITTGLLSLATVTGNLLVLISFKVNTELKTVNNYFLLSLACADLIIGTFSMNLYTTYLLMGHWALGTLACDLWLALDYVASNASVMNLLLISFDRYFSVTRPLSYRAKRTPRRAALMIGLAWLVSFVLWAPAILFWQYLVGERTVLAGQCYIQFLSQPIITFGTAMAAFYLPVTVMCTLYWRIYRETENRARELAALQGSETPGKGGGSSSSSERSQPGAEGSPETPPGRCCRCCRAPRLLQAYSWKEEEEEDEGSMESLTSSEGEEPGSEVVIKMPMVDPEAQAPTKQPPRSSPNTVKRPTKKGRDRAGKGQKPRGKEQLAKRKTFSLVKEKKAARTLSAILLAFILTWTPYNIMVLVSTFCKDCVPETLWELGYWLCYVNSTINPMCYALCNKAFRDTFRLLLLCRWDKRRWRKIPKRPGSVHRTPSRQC
How it was run: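 Compounds were tested at 15 concentrations in three independent runs. Dye-loaded CHRM1-CHO cells were exposed 5 min at room temperature before stimulation by acetylcholine added at 50nM. Intracellular calcium was read kinetically on FDSS for 3 min.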

[14] = molecular target: Muscarinic acetylcholine receptor M1 (Homo sapiens) (UniProt P11229); assay: Cholinergic receptor muscarinic 1 (CHRM1) small molecule agonists, cell-based qHTS assay (AID 1963589); note: nearly all actives have a fitted effect of over 35% in size
How it was run: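 Fluorescent calcium dye reports M1 activation in stably transfected CHO cells. Compounds, 15 concentrations, added after 1 h dye loading at 37 C; kinetic reading at 1 sec intervals.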

[15] = cAMP Responsive Elements (CRE) small molecule agonists, cell-based qHTS assay (AID 1963590)
How it was run: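 Compound exposure lasted 3 h at 37 C/5% CO2 in CRE-bla HEK 293T cells grown in assay medium with 10% dialyzed FBS and 25 mM HEPES. Reporter signal came from LiveBLAzer B/G FRET substrate, 2 h, room temperature.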

[16] = cAMP Responsive Elements (CRE) small molecule antagonists, cell-based qHTS assay (AID 1963591; active = well fitted inhibition curve with a large enough effect in the signal ratio in the repeat runs, not every such curve was filed as active; the % refers to the signal ratio)
How it was run: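 Stimulation used NKH477 at a final 0.25 uM for 3 h in compound-treated CRE-bla HEK293T cells, seeded 18 h beforehand. Reporter activity was measured with LiveBLAzer B/G FRET substrate after 2 h at room temperature.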

[17] = molecular target: Beta-2 adrenergic receptor (Homo sapiens) (UniProt P07550); assay: Adrenergic beta2 receptor (ADRB2) small molecule antagonists, cell-based qHTS assay (AID 1963592); note: series mostly up to about 92 µM; nearly all actives have a fitted effect of over 50% in size
Beta-2 adrenergic receptor (Homo sapiens), sequence (P07550 whole entry, looked up): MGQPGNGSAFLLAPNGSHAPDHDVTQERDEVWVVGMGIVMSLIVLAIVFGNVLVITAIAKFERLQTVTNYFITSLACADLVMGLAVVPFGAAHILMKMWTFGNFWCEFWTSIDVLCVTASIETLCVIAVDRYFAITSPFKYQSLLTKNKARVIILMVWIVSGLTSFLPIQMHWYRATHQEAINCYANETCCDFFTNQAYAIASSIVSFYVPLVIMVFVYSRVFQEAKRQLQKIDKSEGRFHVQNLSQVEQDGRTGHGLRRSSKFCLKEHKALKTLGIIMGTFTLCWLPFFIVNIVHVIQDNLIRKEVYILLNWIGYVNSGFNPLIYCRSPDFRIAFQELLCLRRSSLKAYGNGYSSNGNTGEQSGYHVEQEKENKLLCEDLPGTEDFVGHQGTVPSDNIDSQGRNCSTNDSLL
How it was run: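 Assay format: CHO-ADRB2 cells, 18-20hr seeding at 37C/5% CO2, then compound plus 1nM isoproterenol agonist mix for 0.5hr RT. Homogeneous time-resolved fluorescence cAMP detection after 1hr, expressed as 665/615 nm ratio.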

[18] = molecular target: D(2) dopamine receptor (Homo sapiens) (UniProt P14416); assay: Dopamine D2 receptor (DRD2) small molecule agonists, cell-based qHTS assay (AID 1963594); note: nearly all actives have a fitted effect of over 35% in size
D(2) dopamine receptor (Homo sapiens), sequence (P14416 whole entry, looked up): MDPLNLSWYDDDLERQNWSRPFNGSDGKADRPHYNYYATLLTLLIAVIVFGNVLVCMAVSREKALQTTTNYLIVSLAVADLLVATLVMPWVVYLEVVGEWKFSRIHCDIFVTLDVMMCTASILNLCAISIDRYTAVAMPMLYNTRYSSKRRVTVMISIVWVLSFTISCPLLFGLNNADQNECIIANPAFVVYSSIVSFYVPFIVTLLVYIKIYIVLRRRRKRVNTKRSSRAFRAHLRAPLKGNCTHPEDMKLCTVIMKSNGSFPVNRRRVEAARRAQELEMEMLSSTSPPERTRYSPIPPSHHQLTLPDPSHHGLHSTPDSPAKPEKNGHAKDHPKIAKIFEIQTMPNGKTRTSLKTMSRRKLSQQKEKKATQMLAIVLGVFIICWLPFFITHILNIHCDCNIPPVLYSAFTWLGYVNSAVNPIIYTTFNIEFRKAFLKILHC
How it was run: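 HEK293 cells stably expressing human DRD2, pre-treated with PDE inhibitor Ro20-1724 (0.1 mM final) and compound 10 min at room temperature, then stimulated with NKH477 (200nM […]) for 30 min. cAMP read by HTRF (665/620 nm).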

[19] = p53 small molecule agonists, cell-based qHTS assay with rat liver microsomes: qHTS cell viability counter screen (AID 1963580); note: nearly all actives have a fitted effect of over 45% in size
How it was run: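 Cytotoxicity counter screen: intracellular ATP measured by CellTiter-Glo luminescence in the same wells as the beta-lactamase reporter read, on HCT-116 p53RE-bla cells exposed 16 h at 37 C to compounds with rat liver microsomes and NADPH, each 0.5 mg/mL final.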

[20] = molecular target: D(2) dopamine receptor (Homo sapiens) (UniProt P14416); assay: Dopamine D2 receptor (DRD2) small molecule antagonists, cell-based qHTS assay (AID 1963595; active = well fitted inhibition curve with a large enough effect in the signal ratio in the repeat runs, with a control signal flat; the % refers to the signal ratio)
How it was run: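 HTRF cAMP read-out at 665 and 620 nm emission (340 nm excitation). Antagonist mode: compounds were tested against 12 nM quinpirole in DRD2-HEK293 cells, with 200 nM NKH477 raising cAMP and 0.1 mM Ro20-1724 blocking its breakdown.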

Measured: Potency

ClC1(Cl)C2(Cl)C3(Cl)C4(Cl)C(Cl)(Cl)C5(Cl)C3(Cl)C1(Cl)C5(Cl)C24Cl (stereo not given)
not listed: [19] | [20]
inactive: all other assays above

CCCCCCC1CCOC1=O (stereo not given)
not listed: [9]
inactive: all other assays above

NC1(c2ccccc2)CCCCC1
not listed: [8]
inactive: all other assays above

COC(=O)Cc1ccccc1
not listed: [8]
inactive: all other assays above

CCOC(=O)c1ccccc1C(=O)OCC
not listed: [9] | [17] | [19]
inactive: all other assays above

Cc1cc(Cl)ccc1O
not listed: [8]
inactive: all other assays above

CCN(CCO)CCO
not listed: [8]
inactive: all other assays above

From PubChem BioAssay (Tox21)
